Screens as filed in PubChem BioAssay.
Rab2A wt mod: changes GTP binding to wildtype dog Rab2A, up or down; P61105; GST-Rab2 wt beads, Bodipy-GTP binding, flow cytometry; GTP binding activity, % at 10 µM; hit rate 0.19% among 190,000;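 active = GTP binding activity at least 20 points away from 100%, either lowered or raised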
Rab7 wt modul: dog Rab7 wildtype GTP binding, inhibitors and activators; GST-Rab7 beads, fluorescent GTP binding, flow cytometry; actives lie on both sides; untreated = 100%, excess cold GTP = 0%; GTP binding activity (percent of control), % at 10 µM; hit rate 0.055% among 190,000; AID 758;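 active = fluorescent GTP binding to Rab7 beads changed by at least 20 points from the 100% baseline, either direction, mostly lower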;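 also: median green fluorescence of bound Bodipy-FL-GTP per Rab7 bead population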
Rac1 wt GTP bind: alters GTP binding to wildtype human Rac1 | P63000 | GST-Rac1 beads, fluorescent GTP binding, flow cytometry; actives lie on both sides; 0 = cold GTP competed, 100 = untreated | GTP binding activity (% of control), % at 10 µM | hit rate 0.27% among 190,000;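 active = GTP binding activity at least 20 points away from the 100% control level, either lower or higher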
HRas wt GTP: human HRas wildtype GTP binding, change in either direction; P01112; GST-Ras wt beads, Bodipy-FL-GTP binding, flow cytometry; actives lie on both sides; GTP binding activity, % at 10 µM; hit rate 0.14% among 190,000; AID 759;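 active = GTP binding activity at least 20% away from the 100% baseline, either lowered as inhibitor or raised as activator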
Target sequence (P01112 whole entry, looked up): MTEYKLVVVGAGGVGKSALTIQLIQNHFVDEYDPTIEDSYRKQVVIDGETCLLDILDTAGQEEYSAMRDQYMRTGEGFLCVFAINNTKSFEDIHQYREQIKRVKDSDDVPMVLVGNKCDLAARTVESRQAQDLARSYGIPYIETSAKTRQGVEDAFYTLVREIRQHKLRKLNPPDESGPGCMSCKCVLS
Rac1 mut GTP: modulators of GTP binding to human Rac1 activated mutant. hit rate 0.11% among 190,000. AID 764. percent activity (GTP binding), % at 10 µM. P63000. GST-Rac1 activated beads, fluorescent GTP binding, flow cytometry; actives lie on both sides; 100% means binding = to untreated wells;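 active = GTP binding at least 20 percentage points away from the 100% baseline, in either direction, so actives lie on both sides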
Cdc42 wt GTP: modulators (inhibitors or activators) of GTP binding to human Cdc42 wildtype; P60953; percent activity (GTP binding), % at 10 µM; GST-Cdc42 beads, Bodipy-GTP binding, flow cytometry; actives lie on both sides; hit rate 0.2% among 190,000;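 active = percent activity GTP binding at least 20 points away from the 100% baseline, either down as inhibitor or up as activator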;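 also: median bead fluorescence of bound Bodipy-FL-GTP at 100 nM; below 100% means less GTP binding so inhibitor and above means activator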
Target sequence (P60953 whole entry, looked up): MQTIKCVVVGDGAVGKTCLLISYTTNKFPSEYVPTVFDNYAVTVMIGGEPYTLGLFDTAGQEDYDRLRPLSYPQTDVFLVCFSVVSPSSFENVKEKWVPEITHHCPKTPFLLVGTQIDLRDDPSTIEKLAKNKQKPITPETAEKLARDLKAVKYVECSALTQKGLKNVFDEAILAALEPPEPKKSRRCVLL
Hits are given with their value; 0 = inactive; [ ] = dose if it differs, or a comment. Only some compounds are listed: those with a hit (about 0.38% of all), similar ones and a draw of the others.

SMILES	Rab2A wt mod	Rab7 wt modul	Rac1 wt GTP bind	HRas wt GTP	Rac1 mut GTP	Cdc42 wt GTP
O=[N+]([O-])c1cc(-c2ncccn2)c([N+](=O)[O-])s1	0	0	0	0	76	0
COc1ccc(OC)c(C(C(=O)NCc2ccco2)N(C(=O)Cn2nnc3ccccc32)C2CC2)c1 (stereo unspecified)	121[activator]	0	130[activator]	121[activator]	0	126[activator]
Nc1c([N+](=O)[O-])cc(-c2cnc[nH]2)cc1[N+](=O)[O-]	77	0	0	78	0	77
COC(=O)c1ccccc1NC(=O)CSCC(=O)Nc1ccccc1OC	0	76	0	0	0	0
c1ccc(Cn2c(NCc3ccncc3)nc3ccccc32)cc1	0	0	0	0	0	0
COc1cc(/C=N/Nc2ccc(S(N)(=O)=O)cc2)cc(OC)c1OC	0	0	79.0	0	0	0
Cc1cc(NS(=O)(=O)c2ccc(Nc3nc(-c4sc(N)nc4C)cs3)cc2)no1	75	0	0	78	0	0
S=c1[nH]nc(-c2ccco2)n1-c1ccc(Cl)cc1	0	0	0	0	78	0
Cc1noc(NC(=O)c2ccccc2C(F)(F)F)c1C#N	0	0	0	0	0	0
O=C(O)CCSc1nc2ccccc2s1	0	0	0	0	0	0
COc1cc(OC)c(NS(=O)(=O)c2cc(C(=O)OCC(=O)NCC3CCCO3)ccc2OC)cc1Cl (stereo unspecified)	0	0	0	0	0	0
CCOC(=O)N1CCN(/C=C(\C#N)c2nc3ccccc3s2)CC1	129[activator]	120[activator]	124[activator]	121[activator]	0	0
CCCc1cc(NCc2ccccn2)n2c(nc3ccccc32)c1C#N	0	0	75	0	0	0
Nc1[nH]n2c(=O)cc(-c3ccccc3)nc2c1N=Nc1ccccc1	0	0	0	0	0	0
CCCOc1ccc(OC(=O)c2ccc(Br)o2)cc1	0	0	0	0	0	0
COc1ccc(/C=N/NC(=O)CN(Cc2ccccc2)S(=O)(=O)c2ccc3c(c2)OCCO3)cc1	0	0	0	0	0	0
Cc1nn(-c2ccccc2)c2sc(-c3nnc(SCC(=O)O)o3)cc12	0	0	0	0	0	0
Cc1c(O)ccc(NC(=O)/C=C/c2ccccc2)c1C	0	0	0	0	0	0
Cc1ccc(C)c(N2CCN(C(=O)c3ccc(CS(=O)(=O)c4ccccc4C)o3)CC2)c1	0	0	0	0	0	0
Cc1ccc(NC(=S)NNC(=O)c2cn(C)nc2C)cc1	0	0	134[activator]	0	0	0
COc1cccc2c(SCC(=O)N/N=C/c3ccc(O)cc3O)cc(C)nc12	66	0	66	72	0	66
O=C(CCc1ccc(S(=O)(=O)NCCc2ccccc2)cc1)Nc1ccc2c(c1)OCO2	34	24	33	39	35	35
Cc1ccc(-c2csc3nc4c5ccccc5c(NCCCN5CCOCC5)nn4c(=O)c23)cc1	59	0	60	60	0	57
CCOC(=O)Oc1ccc2oc(C)c(C(=O)OCCOC)c2c1	0	0	0	0	0	0
Oc1ccc(NC(=S)N=Nc2c(O)[nH]c3ccc(Br)cc23)cc1	79	0	79	0	0	79
SMILES	Rab2A wt mod	Rab7 wt modul	Rac1 wt GTP bind	HRas wt GTP	Rac1 mut GTP	Cdc42 wt GTP
COCCNc1nc2c(c(=O)n(Cc3ccc(OC)cc3)c(=O)n2C)n1C	0	0	0	0	0	0
CNC(=O)COC(=O)c1cc(NC(=O)c2ccco2)c(OC)c(OC)c1	0	0	0	0	0	78.0
CCn1cc(C=C2C(=O)c3ccccc3C2=O)c2ccccc21	0	0	74	77	0	78
Cc1ccc(S(=O)(=O)Cc2ccc(C(=O)N3CCN(c4cc(C)ccc4C)CC3)o2)cc1	0	0	0	0	77	0
COc1ccc(C2CC(c3ccc4ccccc4c3)=NN2C(=O)CN2C(=O)CCC2=O)cc1 (stereo unspecified)	0	0	0	0	0	0
CCOC(=O)Cn1c(=O)c2c(nc(N3CCCCC3)n2C)n(C)c1=O	0	0	142.0[activator]	0	0	123.0[activator]
CN1CCNC(=O)C1CC(=O)NCCc1ccccc1F (stereo unspecified)	0	0	0	0	0	0
O=c1c2ccccc2nc2c3ccccc3c(NCc3ccco3)nn12	66	0	77	68	0	67
Cc1sc2nc3c(SC(C)C(=O)O)cc(C(=O)c4ccccc4O)cn3c(=O)c2c1C (stereo unspecified)	0	0	75	0	0	0
O=C(COc1ncnc2cc([N+](=O)[O-])ccc12)NCCc1ccc(Cl)cc1	0	0	77.0	0	0	0
O=C(NNc1nc2c(F)cccc2s1)c1cc(=O)c2ccccc2o1	0	0	0	0	76.0	0
CC(C)(C)n1ncc2c(=O)n(Cc3cccc(Cl)c3)cnc21	0	0	0	0	0	0
NS(=O)(=O)c1cccc(NC(=O)Cn2cnc3ccccc3c2=O)c1	0	0	0	0	0	0
C(=N\N(Cc1ccccc1)c1ccccc1)/c1cccnc1	0	0	0	0	0	0
CCC(C)(C)NC(=O)c1ccc2c(c1)N(CC(=O)OC)C(=O)C(C)(C)O2	0	0	120[activator]	0	0	0
COc1cccc(NC(=O)CSc2nc3c([nH]c4ccccc43)c(=O)n2C)c1	0	0	123[activator]	0	0	0
CCN=C1S/C(=C\c2cn(CC)c3ccccc23)C(=O)N1CC	0	0	0	0	0	0
Cc1ccc(CN2CCN(Cc3ccc(C)s3)CC2CCO)cc1 (stereo unspecified)	0	0	0	0	0	0
N#CCc1c(C#N)c(N)nc(N2CCN(S(=O)(=O)c3ccccc3)CC2)c1C#N	0	0	0	0	0	0
COc1ccc(CCNC(=O)c2ccc3c(SCC(=O)O)c4c(nc3c2)CCCC4)cc1OC	0	0	0	0	0	0
CCOc1ccc(/C=N/n2c(SC)nnc2-c2ccccc2)cc1OCC	0	0	0	0	0	0
CCOc1cc(C2c3c(-c4ccccc4)n[nH]c3C(=O)N2c2ccc(C(=O)O)cc2)ccc1O (stereo unspecified)	79	0	59	0	74	79
Cc1cccc(CSc2ncccc2C(=O)O)c1	132[activator]	120[activator]	161[activator]	129[activator]	134[activator]	149[activator]
FC(F)Oc1cccc(NC(=S)N2CCN(c3ccccn3)CC2)c1	0	0	0	0	0	0
CCOc1ccccc1NC(=O)CSc1nnc2ccc(-c3ccncc3)nn12	0	0	0	0	0	0
CCOc1cccc2cc(C(=O)NCCC3=CCCCC3)c(=O)oc12	0	0	0	0	0	0
Clc1ccc(-c2ccc(/C=N/Nc3nncc(-c4ccccc4)n3)o2)cc1	0	0	0	0	0	0
